Common to all, as to test: yeast three-hybrid, YBZ-1, SC-Leu-His + 0.5 mM 3-AT, 4 days
What all share (settings): tags: N-Gal4 AD-HA kept; label: inside an RPR1-promoter hybrid RNA with tandem MS2 sites; ssRNA

The target of one test is PUM1 PUF domain R7-RPE (Homo sapiens, UniProt Q14671 828-1176, S1079R;N1080P). The gist of the method:
(§1)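 Pumilio-1 PUF domain libraries, randomized at the three base-contacting residues of each repeat, were co-expressed with matching RNA elements from a centromeric plasmid in strain YBZ-1, which carries a LexA–MS2 coat fusion and a HIS3 reporter. Transformants grew for four days on SC-Leu (input) or on SC-Leu-His + 0.5 mM 3-AT (selection), and the repeat regions were PCR-amplified and Illumina-sequenced. The interaction score is the log change in variant frequency from input to selection. That logarithm is base 2, with a pseudocount of 1 where a variant was absent.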

The next test addresses PUM1 PUF domain R7-VTR (Homo sapiens, UniProt Q14671 828-1176, S1079V;N1080T;E1083R). The gist of the method: as §1
In the next test the target is PUM1 PUF domain R7-RVT (Homo sapiens, UniProt Q14671 828-1176, S1079R;N1080V;E1083T). The gist of the method: as §1
Sequence of PUM1 PUF domain R7-RVT (Q14671 828-1176 S1079R/N1080V/E1083T): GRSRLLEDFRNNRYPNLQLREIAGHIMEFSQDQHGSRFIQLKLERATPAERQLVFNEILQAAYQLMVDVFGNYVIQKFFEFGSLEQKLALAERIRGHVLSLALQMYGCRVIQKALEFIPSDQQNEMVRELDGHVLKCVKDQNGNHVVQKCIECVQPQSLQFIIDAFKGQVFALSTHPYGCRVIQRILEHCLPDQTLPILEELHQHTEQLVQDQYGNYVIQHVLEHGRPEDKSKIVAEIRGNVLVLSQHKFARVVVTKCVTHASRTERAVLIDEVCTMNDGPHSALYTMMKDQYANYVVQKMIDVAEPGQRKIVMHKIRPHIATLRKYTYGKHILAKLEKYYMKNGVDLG
In another test the target is PUM1 PUF domain R5-GRA (Homo sapiens, UniProt Q14671 828-1176, C1007G;Q1011A). Put shortly:
as §1

Another test has as its target PUM1 PUF domain R5-DWA (Homo sapiens, UniProt Q14671 828-1176, C1007D;R1008W;Q1011A). The gist of the method: as §1
Another test deals with PUM1 PUF domain R5-GHA (Homo sapiens, UniProt Q14671 828-1176, C1007G;R1008H;Q1011A). Put shortly:
as §1

The target of the next test is PUM1 PUF domain R5-RDK (Homo sapiens, UniProt Q14671 828-1176, C1007R;R1008D;Q1011K). The gist of the method: as §1
For the next test, the target named is PUM1 PUF domain R4-VYG (Homo sapiens, UniProt Q14671 828-1176, N971V;H972Y;Q975G). Put shortly:
as §1

The target in another test is PUM1 PUF domain R1-CGE (Homo sapiens, UniProt Q14671 828-1176, S863C;R864G;Q867E). The gist of the method:
as §1

The next test has as its target PUM1 PUF domain R5-GRF (Homo sapiens, UniProt Q14671 828-1176, C1007G;Q1011F). The gist of the method: as §1
The target of a further test is PUM1 PUF domain R5-DFD (Homo sapiens, UniProt Q14671 828-1176, C1007D;R1008F;Q1011D). Put shortly: as §1
Sequence of PUM1 PUF domain R5-DFD (Q14671 828-1176 C1007D/R1008F/Q1011D): as the sequence (Q14671 828-1176 S1079R/N1080V/E1083T) above, with C180D, R181F, Q184D, R252S, V253N, T256E counted along it
For the next test, the target named is PUM1 PUF domain R8-KFN (Homo sapiens, UniProt Q14671 828-1176, N1122K;Y1123F;Q1126N). Put shortly:
as §1

A further test deals with PUM1 PUF domain R5-TRH (Homo sapiens, UniProt Q14671 828-1176, C1007T;Q1011H). The gist of the method:
as §1

The next test concerns the target PUM1 PUF domain R5-GHG (Homo sapiens, UniProt Q14671 828-1176, C1007G;R1008H;Q1011G). The gist of the method: as §1
The next test has as its target PUM1 PUF domain R5-EFD (Homo sapiens, UniProt Q14671 828-1176, C1007E;R1008F;Q1011D). Put shortly: as §1
For a further test, the target named is PUM1 PUF domain R5-CHQ (Homo sapiens, UniProt Q14671 828-1176, R1008H). Put shortly: as §1
For another test, the target named is PUM1 PUF domain R8-RFF (Homo sapiens, UniProt Q14671 828-1176, N1122R;Y1123F;Q1126F). Put shortly:
as §1

The target in the next test is PUM1 PUF domain R8-KKG (Homo sapiens, UniProt Q14671 828-1176, N1122K;Y1123K;Q1126G). Put shortly: as §1
Sequence of PUM1 PUF domain R8-KKG (Q14671 828-1176 N1122K/Y1123K/Q1126G): as the sequence (Q14671 828-1176 S1079R/N1080V/E1083T) above, with R252S, V253N, T256E, N295K, Y296K, Q299G counted along it
The target of the next test is PUM1 PUF domain R8-KKT (Homo sapiens, UniProt Q14671 828-1176, N1122K;Y1123K;Q1126T). The gist of the method: as §1
The next test concerns the target PUM1 PUF domain R3-APK (Homo sapiens, UniProt Q14671 828-1176, C935A;R936P;Q939K). The gist of the method:
as §1

Sequence of PUM1 PUF domain R5-GRA (Q14671 828-1176 C1007G/Q1011A): as the sequence (Q14671 828-1176 S1079R/N1080V/E1083T) above, with C180G, Q184A, R252S, V253N, T256E counted along it
Sequence of PUM1 PUF domain R5-TRH (Q14671 828-1176 C1007T/Q1011H): as the sequence (Q14671 828-1176 S1079R/N1080V/E1083T) above, with C180T, Q184H, R252S, V253N, T256E counted along it
Sequence of PUM1 PUF domain R8-KFN (Q14671 828-1176 N1122K/Y1123F/Q1126N): as the sequence (Q14671 828-1176 S1079R/N1080V/E1083T) above, with R252S, V253N, T256E, N295K, Y296F, Q299N counted along it
Sequence of PUM1 PUF domain R5-GRF (Q14671 828-1176 C1007G/Q1011F): as the sequence (Q14671 828-1176 S1079R/N1080V/E1083T) above, with C180G, Q184F, R252S, V253N, T256E counted along it
Sequence of PUM1 PUF domain R5-GHG (Q14671 828-1176 C1007G/R1008H/Q1011G): as the sequence (Q14671 828-1176 S1079R/N1080V/E1083T) above, with C180G, R181H, Q184G, R252S, V253N, T256E counted along it
Sequence of PUM1 PUF domain R1-CGE (Q14671 828-1176 S863C/R864G/Q867E): as the sequence (Q14671 828-1176 S1079R/N1080V/E1083T) above, with S36C, R37G, Q40E, R252S, V253N, T256E counted along it
Sequence of PUM1 PUF domain R8-RFF (Q14671 828-1176 N1122R/Y1123F/Q1126F): as the sequence (Q14671 828-1176 S1079R/N1080V/E1083T) above, with R252S, V253N, T256E, N295R, Y296F, Q299F counted along it
Sequence of PUM1 PUF domain R7-VTR (Q14671 828-1176 S1079V/N1080T/E1083R): as the sequence (Q14671 828-1176 S1079R/N1080V/E1083T) above, with R252V, V253T, T256R counted along it
Sequence of PUM1 PUF domain R3-APK (Q14671 828-1176 C935A/R936P/Q939K): as the sequence (Q14671 828-1176 S1079R/N1080V/E1083T) above, with C108A, R109P, Q112K, R252S, V253N, T256E counted along it
Sequence of PUM1 PUF domain R7-RPE (Q14671 828-1176 S1079R/N1080P): as the sequence (Q14671 828-1176 S1079R/N1080V/E1083T) above, with V253P, T256E counted along it

For the sequence “GGCUAGAACUAGUGGAUCCCCCGGCGCCCGGCGGCUCGAGCCCGGGUAAGUUUAAAUAGUCUGCAUGCCGCCGGGCGCCAUGCCUGCAGGUCGACUCUAGAAAACAUG”, the binding signal in the test with PUM1 PUF domain R7-RPE was 3.87 log2 enrichment (interaction score); with PUM1 PUF domain R7-VTR, 3.74 log2 enrichment (interaction score); in the test with PUM1 PUF domain R7-RVT, 2.57 log2 enrichment (interaction score).
For “GGCUAGAACUAGUGGAUCCCCCGGCGCCCGGCGGCUCGAGCCCGGGUAAGUGUGAAUAGUCUGCAUGCCGCCGGGCGCCAUGCCUGCAGGUCGACUCUAGAAAACAUG”, the binding signal was 1.36 log2 enrichment (interaction score) with PUM1 PUF domain R5-GRA, 4.75 log2 enrichment (interaction score) with PUM1 PUF domain R5-DWA, 3.2 log2 enrichment (interaction score) in the test with PUM1 PUF domain R5-GHA and 4.56 log2 enrichment (interaction score) with PUM1 PUF domain R5-RDK.
On to “GGCUAGAACUAGUGGAUCCCCCGGCGCCCGGCGGCUCGAGCCCGGGUAAGUGUAGAUAGUCUGCAUGCCGCCGGGCGCCAUGCCUGCAGGUCGACUCUAGAAAACAUG”, for which, in the test with PUM1 PUF domain R4-VYG, the binding signal was 5.26 log2 enrichment (interaction score).
Take “GGCUAGAACUAGUGGAUCCCCCGGCGCCCGGCGGCUCGAGCCCGGGUAAGUGUAAAUGGUCUGCAUGCCGCCGGGCGCCAUGCCUGCAGGUCGACUCUAGAAAACAUG”: the binding signal with PUM1 PUF domain R1-CGE was 3.82 log2 enrichment (interaction score).
Take “GGCUAGAACUAGUGGAUCCCCCGGCGCCCGGCGGCUCGAGCCCGGGUAAGUGUAAAUAGUCUGCAUGCCGCCGGGCGCCAUGCCUGCAGGUCGACUCUAGAAAACAUG”: the binding signal with PUM1 PUF domain R5-GRF is 1.75 log2 enrichment (interaction score); in the test with PUM1 PUF domain R5-DFD, 3.03 log2 enrichment (interaction score); with PUM1 PUF domain R8-KFN it was 2.9 log2 enrichment (interaction score); with PUM1 PUF domain R5-TRH, 5.68 log2 enrichment (interaction score); with PUM1 PUF domain R5-GHG, 3.84 log2 enrichment (interaction score); with PUM1 PUF domain R5-GRA it was 2.95 log2 enrichment (interaction score). Besides, the binding signal with PUM1 PUF domain R5-EFD was 4.36 log2 enrichment (interaction score); with PUM1 PUF domain R5-DWA it was 1.76 log2 enrichment (interaction score); in the test with PUM1 PUF domain R5-GHA it was 3.68 log2 enrichment (interaction score); with PUM1 PUF domain R5-CHQ, 2.46 log2 enrichment (interaction score).
For “GGCUAGAACUAGUGGAUCCCCCGGCGCCCGGCGGCUCGAGCCCGGGUAAGUGUCAAUAGUCUGCAUGCCGCCGGGCGCCAUGCCUGCAGGUCGACUCUAGAAAACAUG”, the binding signal is 2.82 log2 enrichment (interaction score) with PUM1 PUF domain R5-DFD, 2.77 log2 enrichment (interaction score) in the test with PUM1 PUF domain R5-GHG and 2.25 log2 enrichment (interaction score) in the test with PUM1 PUF domain R5-DWA.
With “GGCUAGAACUAGUGGAUCCCCCGGCGCCCGGCGGCUCGAGCCCGGGUAAGUGUUAAUAGUCUGCAUGCCGCCGGGCGCCAUGCCUGCAGGUCGACUCUAGAAAACAUG”, the binding signal is 3.3 log2 enrichment (interaction score) with PUM1 PUF domain R5-GRF; 4.41 log2 enrichment (interaction score) in the test with PUM1 PUF domain R5-TRH; 2.93 log2 enrichment (interaction score) with PUM1 PUF domain R5-GRA; 5.07 log2 enrichment (interaction score) in the test with PUM1 PUF domain R5-DWA; 2.33 log2 enrichment (interaction score) with PUM1 PUF domain R5-GHA.
Take “GGCUAGAACUAGUGGAUCCCCCGGCGCCCGGCGGCUCGAGCCCGGGUAAGCGUAAAUAGUCUGCAUGCCGCCGGGCGCCAUGCCUGCAGGUCGACUCUAGAAAACAUG”: the binding signal was 2.26 log2 enrichment (interaction score) with PUM1 PUF domain R8-KFN, 5.12 log2 enrichment (interaction score) with PUM1 PUF domain R8-RFF, 2.43 log2 enrichment (interaction score) with PUM1 PUF domain R8-KKG and 3.48 log2 enrichment (interaction score) in the test with PUM1 PUF domain R8-KKT.
For “GGCUAGAACUAGUGGAUCCCCCGGCGCCCGGCGGCUCGAGCCCGGGUAAGUGUAAUUAGUCUGCAUGCCGCCGGGCGCCAUGCCUGCAGGUCGACUCUAGAAAACAUG”, the binding signal with PUM1 PUF domain R3-APK is 4.11 log2 enrichment (interaction score).

The values are drawn from publication PMC8384837, “Expanding the binding specificity for RNA recognition by a PUF domain”.
